From PubChem BioAssay AID430 (Sanford-Burnham Center for Chemical Genomics, 2006) come the findings set out here.

Among all 63,000 compounds or so, about 1,100 (1.7%) were called active. For the sample, actives were picked, then their nearest neighbours and some compounds at random. Measured potencies and affinities stand elsewhere. Values without a mark were called inactive. Rule as the data show it: active = cytotoxicity above about 50%; inactive = the rest.

The assay can be described thus: HPDE-C7 pancreatic duct cell viability loss – fluorescence, HTS (AID 430).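 Also: cells exposed to compound for 48 hours before viability readout; 0% = vehicle and 100% = reference cytotoxic drug.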 The note with it: HPDE-C7 pancreatic duct cells viability, at 10 µM, active compounds read high.
Take `Cc1noc(C)c1S(=O)(=O)Nc1ccc(C(=O)N2CCc3ccccc3C2)cc1`: the cytotoxicity is -2.2%.
Under `O=C(Nc1ccc(-c2nc3ccccc3o2)cc1)c1ccc2c(c1)OCO2` stands 2%.
With `CCCSc1nnc(NC(=O)Nc2ccc(F)cc2)s1`, the cytotoxicity was 69.6% (active).
As to `CCCc1nc(N2CCOCC2)c(C#N)c2c1CCCC2`, the cytotoxicity is -18.8%.
As for `COc1ccc(NC(=O)N(CCC(C)C)C(C)c2ccccn2)c(OC)c1` (stereo not drawn), the cytotoxicity was -1.9%.
As for `CCCCn1c(-c2nonc2NC(=O)c2ccccc2Cl)nc2ccccc21`, the cytotoxicity was 69.4% (active).
To `c1ccc(-c2cnc(CSc3ncnc4sccc34)o2)cc1` belongs -9%; to `COc1ccc(CNC(=O)c2cc(-c3ccccc3OC)on2)cc1`, -1.1%.
To `CCCCNC(=O)c1c(N)n(/N=C/c2ccccn2)c2nc3ccccc3nc12` belongs 50.5% (active).
For `CN(C)CCCNc1ncnc2c1cnn2-c1ccccc1`, the cytotoxicity was -5.5%.
Regarding `NS(=O)(=O)c1ccc(NC(=O)CSC2CCCCC2)cc1`, the cytotoxicity is -4.6%.
To `Cc1ccc2[nH]c(=O)c(CN(CCc3ccccc3)Cc3nnnn3CC3CCCO3)cc2c1` (stereo not drawn) belongs 9.4%; to `O=C(Oc1c(Cl)cc(Cl)c2cccnc12)N1CCCCC1`, -1.1%; to `Cc1ccc(O)c(CC(C)C)n1`, -4.7%.
Under `Nc1c(S(=O)(=O)c2cccs2)c2nc3ccccc3nc2n1Cc1cccs1` stands -1.9%; under `Cc1ccc(NC(=O)CN2C(=O)NC(Cc3ccccc3)C2=O)cc1` (stereo not drawn), -48.1%; under `Cc1cc(C(=O)CSc2nnc(-c3ccccc3)n2C)c(C)n1C`, 5.7%.
Under `Cc1cccc(-c2nc(CS(=O)CC(=O)NCCCSC3CCCCC3)c(C)o2)c1` (stereo not drawn) stands 56.1% (active).
On to `Cc1cccn2c(=O)c3cc(C(=O)N4CCN(c5ccccc5)CC4)n(C)c3nc12`, for which the cytotoxicity was -18.3%.
Under `O=c1nc(-c2ccccc2)cc(-c2ccccc2)[nH]1` stands -1.2%; under `COC(=O)Nc1nc2ccc(C(=O)c3ccccc3)cc2[nH]1`, 69.2% (active).
To `CCOc1cccc(-c2nnc3n2N=C(c2cc(OC)ccc2OC)CS3)c1` belongs 28.5%.
To `c1ccc2oc(SCc3nc4ccccc4s3)nc2c1` belongs 8.6%; to `Cc1nc2sc(C(c3ccccc3)N3CCN(CCO)CC3)c(O)n2n1` (stereo not drawn), -1.3%; to `CN(C)c1ccc2c(c1)OC(N)=C(C#N)C2c1cccc(F)c1` (stereo not drawn), 62.6% (active).
`CCN1C(=O)c2cccc3c(NC(=O)c4ccc(S(=O)(=O)N(C)C)cc4)ccc1c23`: the cytotoxicity was -24.8%.
`CCOC(=O)Oc1ccc2oc(=O)cc(C)c2c1`: the cytotoxicity is 4.4%.
Take `CCSc1nnc(NC(=O)c2cnccn2)s1`: the cytotoxicity was -7%.
To `Oc1c(CN2CCN(c3ccccn3)CC2)cc(Cl)c2cccnc12` belongs 27.5%; to `Cc1cccc(NC(=O)Cn2c(C)c(C#N)c3ccccc32)c1C`, -4.9%.
To `COC(=O)c1ccc2c(c1)N(Cc1nc(-c3cccc(C)c3)oc1C)C(=O)C1CCCN21` (stereo not drawn) belongs 55.8% (active).
In the case of `c1coc(-c2nnc(NC3=NCCC3)o2)c1`, the cytotoxicity was 7.5%.
Turning to `Oc1c(/C=N/c2ncn[nH]2)ccc2ccccc12`, the cytotoxicity was 54.2% (active).
As to `CC1CCN(c2nc3ccccc3nc2C(C#N)S(=O)(=O)c2ccccc2)CC1` (stereo not drawn), the cytotoxicity was 12.4%.
Under `O=C(CSc1nnnn1C1CCCC1)N1CCN(C(=O)c2ccco2)CC1` stands -11.8%; under `CCOC(=O)c1c(NC(C)=O)sc2c(O)cccc12`, 21.8%; under `O=C(Nc1cccc(NC(=O)c2ccc(-c3cccc(Br)c3)o2)c1)c1ccco1`, 63% (active).
To `COCCN(CCOC)S(=O)(=O)c1ccc(C(=O)Nc2nnc(C)o2)cc1` belongs -6.2%.
Take `O=C(Nc1ccc(-c2noc(CCc3ccccc3)n2)cc1)c1ccco1`: the cytotoxicity is 6.6%.
Under `CC(C)c1[nH]nc2c1C(C(C)C)C(C#N)=C(N)O2` (stereo not drawn) stands -24.3%; under `CCC(=O)N1CC23C=CC(CC2CC12CCCCC2)O3` (stereo not drawn), -6.8%.
In the case of `CCOC(=O)N1CCN(c2c(N3CCc4ccccc4C3)c(=O)c2=O)CC1`, the cytotoxicity was -10.2%.
Turning to `O=C(Nc1ccc(CN2CCCCC2)cc1)c1ccc(Br)o1`, the cytotoxicity was -14.9%.
As to `CC(=O)c1c(C)[nH]c(C)c1C(C)=O`, the cytotoxicity was -8.7%.
On to `Cc1cc(NCCCN)nc(-c2ccccc2O)n1`, for which the cytotoxicity is 16.4%.
Consider `CC(C)n1nc(C(=O)Nc2nc3ccc(S(C)(=O)=O)cc3s2)c2ccccc2c1=O`, for which the cytotoxicity was 54.4% (active).
In the case of `Cc1ccc(C(=O)CC(C(=O)O)n2ccc(C)n2)cc1` (stereo not drawn), the cytotoxicity was 4%.
Under `Cn1c(NCc2ccccc2)nc2c1c(=O)n(Cc1ccccc1)c(=O)n2C` stands 5.6%.
For the molecule `CCOC(=O)COc1cccc2c(=O)n(CC(=O)N3CCN(C(=O)OCC)CC3)ccc12`, the cytotoxicity was -9.2%.
As to `Cc1ccc(C(=O)Nc2ncc(Cc3ccc(F)cc3)s2)o1`, the cytotoxicity was 57.5% (active).
Under `N#Cc1c(-c2ccco2)nc(SCc2ccc(F)cc2)[nH]c1=O` stands 54.3% (active); under `Cc1ccc(-n2ncc3c(NCc4ccco4)ncnc32)c(C)c1`, -6.7%; under `Cc1csc(NC(=O)CSc2nnc(-c3ccc(S(=O)(=O)N4CCCC4)cc3)o2)n1`, -13.8%.
Consider `CCCN1Cc2cccc(C(N)=O)c2C1=O`, for which the cytotoxicity was -14.7%.
To `Cc1c(N=Cc2cc3c(cc2Cl)OCO3)c(=O)n(-c2ccccc2)n1C` belongs -3.1%; to `Cc1cc(C)n(-c2nc3c(c(=O)[nH]c(=O)n3C)n2CCc2ccccc2)n1`, 5.1%; to `Cc1nnc2sc(-c3cccc(NC(=O)c4ccc(-c5cccc(Cl)c5)o4)c3)nn12`, 0.6%.
In the case of `Cc1c(/C=N/n2cnnc2)c2ccccc2n1C`, the cytotoxicity was 5.2%.
To `Cc1c(-c2nc(N)nc(Nc3ccc(F)cc3)n2)oc2ccccc12` belongs 6.3%; to `CCOC(=O)c1[nH]c2ccccc2c1NC(=O)CN1CCCCC1`, -4.1%.
To `O=C(c1ccc(S(=O)(=O)N2CCC(c3nc4ccccc4s3)CC2)cc1)N1CCOCC1` belongs 1.1%; to `Cc1ccsc1-c1nc(CSCC(=O)NCc2ccc3c(c2)OCO3)c(C)o1`, 5.8%.
On to `Cc1cc(NC(=O)C(C)(C)C)no1`, for which the cytotoxicity was -22.1%.
To `Cc1cc2ccccc2n1CCNC(=O)c1ccc(S(=O)(=O)N2CCOCC2)cc1` belongs -3.1%; to `FC(F)(F)c1cc(-c2ccco2)nc(-n2nnc3ccccc32)n1`, 5.9%; to `COc1ccc(CCNC(=O)CN2C(=O)c3ccccc3S2(=O)=O)cc1OC`, 0.7%.
To `COc1ccc(Nc2nc(N)nc(CSc3n[nH]c(-c4ccccc4)n3)n2)cc1` belongs -20.3%; to `CCC(=O)Nc1nnc(-c2ccco2)o1`, -23.7%; to `COc1ccc(C2c3c(-c4ccccc4O)n[nH]c3C(=O)N2CCc2ccc(OC)c(OC)c2)cc1` (stereo not drawn), 36.9%.
On to `Cc1cc2c(N=O)c(NO)ccc2[nH]1`, for which the cytotoxicity is 67% (active).
To `Cc1cc(NC(=O)c2ccc(S(=O)(=O)N(C)C)cc2)no1` belongs -5.2%; to `O=S(=O)(c1ccc2ccccc2c1)N1CCCCC1`, -5.5%; to `CCCCNC(=O)c1cc2c(=O)n3cccc(C)c3nc2n1C`, -12.6%.
To `O=C1Cc2ccccc2N1c1ccccc1` belongs -6.3%; to `CCOC(=O)c1c(C)nn(Cc2ccccc2)c1N`, -1.6%; to `O=C(CCc1nc2ccccc2c(=O)[nH]1)OCc1nnc(-c2ccccc2)o1`, 8.5%.
On to `O=C(Nc1ccc(S(=O)(=O)N2CCCc3ccccc32)cc1)C1CCCO1` (stereo not drawn), for which the cytotoxicity is 3%.
Under `Cc1cc(N2C(=O)C(=O)/C(=C(/O)c3ccc(F)cc3)C2c2cccc(Br)c2)no1` (stereo not drawn) stands 71.5% (active); under `O=S(=O)(Nc1nc2ccccc2nc1NCCO)c1cccc(Cl)c1`, 12.5%.
Consider `OC(Cn1ccnc1)c1ccc(Cl)cc1Cl` (stereo not drawn), for which the cytotoxicity was -4.5%.
To `Cc1ccc(SC/C(O)=C(\C#N)c2nc3ccccc3n2C)cc1` belongs 16.2%; to `Cn1c(N)c(C(=O)COC(=O)C2(c3ccccc3F)CCCC2)c(=O)n(C)c1=O`, -7%; to `CN(C)/C=C1/Sc2ccccc2C1=O`, -34.3%.
Under `Cc1cc(NCCCN2CCOCC2)n2ncc(-c3ccc(Cl)cc3)c2n1` stands 11.9%.
To `CCCC(=O)NCCCc1nc2ccccc2n1CC` belongs -20.4%; to `CCOC(=O)c1sc(NC(=O)CSc2nnnn2-c2ccccc2)nc1C`, -4.9%.
Regarding `Cc1ccccc1CSc1ncc(C#N)c(N)n1`, the cytotoxicity is -10.1%.
Take `C=CCn1c(NCCO)nc2sc3c(c2c1=O)CCC3`: the cytotoxicity is 62.9% (active).
In the case of `COC(=O)c1ccccc1NC(=O)c1cc2sccc2n1C`, the cytotoxicity is 3.3%.
As to `FC(F)Oc1cccc2cccnc12`, the cytotoxicity was -5.8%.
With `CCOC(=O)c1c(-c2cccs2)csc1NC(=O)CN1CC(C)OC(C)C1` (stereo not drawn), the cytotoxicity is 61.1% (active).
For the molecule `COc1ccc2[nH]c(=O)c(CN(C(=O)c3ccccn3)C3CCCCC3)cc2c1`, the cytotoxicity was -30.2%.
To `N#CCCN(Cc1cccnc1)C(=O)c1ccc(S(=O)(=O)N2CCOCC2)cc1` belongs -11%.
